Compounds with a hit are over-represented: about 27% of the library has one in this group of screens.
CYP2C9 inhib – blockers of cytochrome P450 2C9 activity – biochemical, luminescence, ADME assay, primary screen | P11712 | CYP2C9 Supersomes, luciferin-H conversion | inhibition, % at 5 µM | actives 20% (n = 96,000) | AID 777, 2007;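 active means blocking of liver enzyme CYP2C9 beyond about 50% at 5 µM, limit read from the data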
CYP2C19 inh – blockers of cytochrome P450 2C19 activity – biochemical, luminescence, ADME assay, primary screen. CYP2C19 Supersomes, luciferin-H EGE luminescence, 30 min. inhibition, % at 5 µM. actives 21% (n = 96,000);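 active means CYP2C19 inhibition above a set limit at 5 µM in the primary screen, cut at about 50% in these data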
Target sequence (P33261 whole entry, looked up): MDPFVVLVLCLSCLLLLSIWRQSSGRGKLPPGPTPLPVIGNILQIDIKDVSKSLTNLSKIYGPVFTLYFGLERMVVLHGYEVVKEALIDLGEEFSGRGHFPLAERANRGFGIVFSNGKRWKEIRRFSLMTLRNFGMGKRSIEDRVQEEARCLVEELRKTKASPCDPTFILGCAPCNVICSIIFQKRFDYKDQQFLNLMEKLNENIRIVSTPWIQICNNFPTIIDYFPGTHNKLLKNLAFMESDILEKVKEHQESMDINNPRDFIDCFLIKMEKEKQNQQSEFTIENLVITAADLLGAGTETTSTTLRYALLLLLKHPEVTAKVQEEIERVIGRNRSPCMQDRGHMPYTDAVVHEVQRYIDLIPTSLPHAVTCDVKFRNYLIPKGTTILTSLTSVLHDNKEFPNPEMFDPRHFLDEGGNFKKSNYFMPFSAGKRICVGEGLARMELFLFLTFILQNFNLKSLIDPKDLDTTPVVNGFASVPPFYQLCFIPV
CYP2C19 activ – human CYP2C19 activators, primary screen, biochemical, luminescence; Cytochrome P450 2C19 (Homo sapiens), P33261; AID 1025, 2008; activation factor at 5 µM; 96,000 tested, under 10 active; recombinant CYP2C19, luciferin-H EGE luminescence; hits give high values; 0 = fully inhibited enzyme, 1 = untreated enzyme;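 active means activation factor of at least 2 at 5 µM in the primary screen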
CYP2C9 activ – human CYP2C9 activators, primary screen, biochemical, luminescence; Cytochrome P450 2C9 (Homo sapiens), P11712; recombinant CYP2C9, luciferin-H conversion; hits give high values; factor 1 = untreated enzyme, 0 = blocked; activation factor at 5 µM; actives 1.4% (n = 96,000); AID 1024, 2008;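 active means activation factor of 2 or more for CYP2C9 at a 5 µM dose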
EphB4 antag – EphB4-ephrin-B2 interaction antagonists, primary screen, biochemical, TNYL-RAW peptide probe, fluorescence polarization | EphB4 LBD / TNYL-RAW-Alexa532 peptide | inhibition, % at 7 µM | actives 0.15% (n = 97,000) | AID 720, 2007;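 active means inhibition above the screen-wide mean inhibition plus 3 SD, cut at about 15% in these data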
Large screens that a line does not name were inactive.

O=C(CSCC(=O)NCc1ccco1)NCc1ccco1	none
O=C(Nc1ccc(Br)cc1)C1CC=CCC1C(=O)OCC1CCCO1 (stereo not given)	CYP2C19 inh 50.6
CC(O)CN(CCC(N)=O)CCC(N)=O (stereo not given)	none
CCOC(=O)N1CCC(NC(=O)c2cc3sccc3n2CC)CC1	none
CCOC(=O)c1c(C)nc2sc3c(=O)n(-c4ccc(OC)cc4)cnc3c2c1-c1ccc(OC)cc1	CYP2C9 inhib 80.3, CYP2C19 inh 74.3
Cc1cccc(N(C)C(=O)COc2cc(=O)n(C)c3ccccc23)c1	none
O=C(c1cccc(S(=O)(=O)N2CCCC2)c1)c1nnc(-c2ccncc2)o1	CYP2C9 inhib 90.4, CYP2C19 inh 78.2
Cc1cc(C)c(Cn2c(=O)n(CCCC(=O)NCc3ccco3)c(=O)c3sccc32)c(C)c1	CYP2C9 inhib 61
CCOC(=O)C(C)Oc1cccc2c(=O)n(CC(=O)N3CCCc4ccccc43)ccc12 (stereo not given)	none
Cc1cc(=O)n(CC(C)C)c(O)c1C#N	EphB4 antag 16.6
CCOC(=O)c1cnn(-c2nc(-c3ccccc3)cs2)c1C(F)(F)F	CYP2C9 inhib 88
CCCCC(=O)NN(C)c1nc(-c2ccccc2)nnc1C(F)(F)F	CYP2C19 inh 78
C[C@H](NC(=O)NCc1cccs1)C(=O)O	none
CCOC(=O)N1CCC(N2Cc3cccc(C(=O)Nc4cc(F)ccc4F)c3C2=O)CC1	CYP2C9 inhib 78.2
O=C(O)c1ccc2c(c1)nnn2C1CCCCC1	none
O=C(O)C1CCCCC1C(=O)OCCCCOC(=O)C1CCCCC1C(=O)O (stereo not given)	none
O=C(NC(Nc1ncccn1)C(=O)c1ccccc1)c1ccccc1 (stereo not given)	CYP2C9 inhib 77, CYP2C19 inh 78
Cc1ccc(C(=O)O)cc1NC(=O)C1CCCN1S(=O)(=O)c1cccc2nsnc12 (stereo not given)	none
CC1CCN(C(=O)CNS(=O)(=O)c2ccc(Br)s2)CC1	none
CCOc1ccccc1-c1nn2c(Cc3ccccc3)nnc2s1	CYP2C19 inh 54 (no result: EphB4 antag)
CCOc1ccc2[nH]c(=O)c(CN(Cc3cccs3)Cc3nnnn3C(C)(C)CC)cc2c1	none
O=C(O)c1cc(NCc2ccc3c(c2)OCO3)ccc1N1CCOCC1	none
N#Cc1nc(-c2ccccc2)oc1N1CCCCC1	none (no result: EphB4 antag)
O=C(Nc1cccc(C(F)(F)F)c1)C1CCN(S(=O)(=O)c2cnc[nH]2)CC1	CYP2C9 inhib 82.2, CYP2C19 inh 54.6 (no result: EphB4 antag)
Cc1cccc(NC(=O)CCOc2ccccc2)c1	none
O=c1cc(-c2ccccc2)nc2nc[nH]n12	none
Cc1ccccc1NC(=O)Cn1nc(C(F)(F)F)cc1C1CC1	CYP2C19 inh 72
O=C(CS(=O)CC(=O)Nc1cccc2c1CCCC2)Nc1ccc(F)cc1 (stereo not given)	none
O=C(COC(=O)c1ccco1)Nc1ccccc1	CYP2C19 inh 58
CCCOc1ccccc1C(=O)N(Cc1cccs1)C1CCS(=O)(=O)C1 (stereo not given)	none
Cc1cc(OCC(=O)N(C)C)c2c(-c3ccccc3)cc(=O)oc2c1	CYP2C9 inhib 63.6
Cn1c(SCC(=O)N(Cc2ccccc2)C(C)(C)C)nc2ccccc21	CYP2C19 inh 50.4
N#Cc1c(N)nc2c(c1N)CC(=O)N2c1ccccc1-c1ccccc1	CYP2C9 inhib 87, CYP2C19 inh 96
C=CCn1c(SCC(N)=O)nnc1-c1cccc(Br)c1	none
CCN1CC2=C(OC(N)=C(C#N)C2c2cccs2)/C(=C/c2cccs2)C1 (stereo not given)	none
COc1ccccc1N=C(C)C1=C(O)CSC1=O	CYP2C19 inh 64
c1ccc(Cc2nnc3sc(-c4ccc5c(c4)OCCO5)nn23)cc1	CYP2C9 inhib 76, CYP2C19 inh 58
COCCNC(=O)CNS(=O)(=O)c1ccc2nc(C)sc2c1	none
O=C(COC(=O)Cc1cccs1)Nc1ccccc1	CYP2C19 inh 69
Cc1ccc(CNC(=O)C23CN(Cc4ccccc4)CC2C(c2ccc([N+](=O)[O-])cc2)=NO3)cc1 (stereo not given)	CYP2C19 inh 58
COc1cc(CN2CCN(c3cc(C)ccc3C)CC2)cc([N+](=O)[O-])c1O	none (no result: CYP2C9 inhib, CYP2C19 inh, CYP2C19 activ, CYP2C9 activ)
CN(C)c1ccc(CNCCC2CCOC(C)(C)C2)cc1 (stereo not given)	none
O=c1oc2ccccc2c(NCc2cccc(F)c2)c1[N+](=O)[O-]	none (no result: CYP2C9 inhib, CYP2C19 inh, CYP2C19 activ, CYP2C9 activ)
COC(=O)c1ccc(Cn2nc(C)c(Br)c2C)cc1	CYP2C9 inhib 70, CYP2C19 inh 99
C1CSC2(N1)C1CC3CC2CC(C1)C31NCCS1 (stereo not given)	none
Nc1cc(=O)nc(SCC(=O)NCc2ccccc2)n1CCc1ccccc1	none
O=C(Nc1ccc(Cl)cc1)N1CCC(c2nc(-c3cccs3)no2)CC1	none
Cc1csc(NC(=O)c2c(O)c3c(n(CC(C)C)c2=O)CCCC3)n1	CYP2C9 inhib 51
CCOC(=O)CCCn1nc(C)n2c(cc3sccc32)c1=O	none (no result: CYP2C9 inhib, CYP2C19 inh, CYP2C19 activ, CYP2C9 activ)
COc1ccc(Cc2nnc(NC(=O)Cn3cnc4c3c(=O)n(C)c(=O)n4C)s2)cc1	none (no result: CYP2C9 inhib, CYP2C19 inh, CYP2C19 activ, CYP2C9 activ)
Cc1c([N+](=O)[O-])c(C(=O)Nc2ccc3c(c2)OCCO3)nn1C	CYP2C19 inh 67.9
CC1CCN(S(=O)(=O)c2ccc(C(=O)NCc3ccc4c(c3)OCO4)cc2)CC1	none
O=C(Nc1ccc2c(c1)OCO2)C(c1ccc(Cl)cc1)N1CCC2(CC1)OCCO2 (stereo not given)	CYP2C19 inh 52
C/C(CCc1ccc2c(c1)OCO2)=N\N=C(/N)SC1CC(=O)N(c2ccccc2F)C1=O (stereo not given)	CYP2C9 inhib 74
Cc1cc(C)c2c(CN3CCN(C/C=C/c4ccccc4)CC3)cc(=O)oc2c1	CYP2C9 inhib 69, CYP2C19 inh 51
Cc1cccc(OCc2nc(-c3nonc3N)no2)c1C	CYP2C19 inh 65.9 (no result: EphB4 antag)
O=C(C1CCN(S(=O)(=O)c2cnc[nH]2)CC1)N1CCn2c1nc1ccccc12	CYP2C9 inhib 64.1, CYP2C19 inh 60.5
COc1ccc(S(=O)(=O)CCC(=O)NCCc2ccc(Cl)cc2)cc1	CYP2C9 inhib 71.0, CYP2C19 inh 70.6
Cc1cc(Nc2ccc(F)cc2Cl)n2nc(C)nc2n1	none

Bioassay records deposited in PubChem BioAssay by several laboratories.
